Test results: PubChem BioAssay
A number with no mark means an inactive call. For some assays here: Results with a measured potency or affinity are listed apart. Active and inactive are the calls of the source. Unless noted, no rule for the calls is given here.

Columns and labels:
[1] = antimalarial activity against Dd2 strain (AID 2302;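 active = growth inhibition above 50% at the single 2 µM test dose, taken to imply half-maximal potency below 2 µM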;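 also: 0% = DMSO untreated growth and 100% = chloroquine plus artemisinin killed control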); conditions: P. falciparum Dd2 in RBCs, LDH growth readout, 72 h; at 2 µM; hits give high values
[2] = HepG2 cytotoxicity, primary screen, cytotoxicity control for P. falciparum antimalarial project, cell-based, ATP luminescence (AID 2303;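 active = inhibition above 50%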;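 also: 0% = DMSO wells and 100% = digitonin-killed cells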); conditions: HepG2 viability, 24-48 h, at 10 µM, hits give high values
[3] = molecular target: L-lactate dehydrogenase (Plasmodium falciparum (isolate CDC / Honduras)) (UniProt Q27743); assay: PfLDH activity inhibition – cell lysate, 3D7 strain, counter-screen for P. falciparum growth inhibition project (AID 2304);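 also: 0% = vehicle and 100% = reference inhibitor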; conditions: P. falciparum 3D7 crude extract, LDH APAD/NBT absorbance; at 2 µM; hits give high values
Sequence of L-lactate dehydrogenase (Plasmodium falciparum (isolate CDC / Honduras)) (Q27743 whole entry, looked up): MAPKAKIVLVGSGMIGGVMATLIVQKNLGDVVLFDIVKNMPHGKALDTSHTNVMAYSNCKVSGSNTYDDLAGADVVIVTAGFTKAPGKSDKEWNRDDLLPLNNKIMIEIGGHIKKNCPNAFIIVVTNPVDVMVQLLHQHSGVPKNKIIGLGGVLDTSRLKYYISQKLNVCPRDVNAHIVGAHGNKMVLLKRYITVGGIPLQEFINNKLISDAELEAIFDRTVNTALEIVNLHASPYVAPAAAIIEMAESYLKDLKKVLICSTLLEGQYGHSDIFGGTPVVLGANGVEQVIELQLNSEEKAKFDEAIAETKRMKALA

[4] = inhibition of 3D7 malaria parasite growth – strain 3D7 (AID 2306);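 also: 0% = DMSO wells and 100% = chloroquine plus artemisinin control wells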; conditions: P. falciparum 3D7 erythrocytic growth, LDH absorbance, 72 h; at 2 µM; hits give high values
[5] = molecular target: Calcium-dependent protein kinase 1 (Plasmodium falciparum (isolate 3D7)) (UniProt P62344); assay: PfCDPK1 kinase inhibitors, biochemical, TCAMS library (AID 1159585; cut-off not given, nearly all actives have IC50 up to about 0.98 µM;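 also: inhibitors leave more ATP so luminescence rises with inhibition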); conditions: recombinant PfCDPK1, Kinase-Glo ATP depletion luminescence
Sequence of Calcium-dependent protein kinase 1 (Plasmodium falciparum (isolate 3D7)) (P62344 whole entry, looked up): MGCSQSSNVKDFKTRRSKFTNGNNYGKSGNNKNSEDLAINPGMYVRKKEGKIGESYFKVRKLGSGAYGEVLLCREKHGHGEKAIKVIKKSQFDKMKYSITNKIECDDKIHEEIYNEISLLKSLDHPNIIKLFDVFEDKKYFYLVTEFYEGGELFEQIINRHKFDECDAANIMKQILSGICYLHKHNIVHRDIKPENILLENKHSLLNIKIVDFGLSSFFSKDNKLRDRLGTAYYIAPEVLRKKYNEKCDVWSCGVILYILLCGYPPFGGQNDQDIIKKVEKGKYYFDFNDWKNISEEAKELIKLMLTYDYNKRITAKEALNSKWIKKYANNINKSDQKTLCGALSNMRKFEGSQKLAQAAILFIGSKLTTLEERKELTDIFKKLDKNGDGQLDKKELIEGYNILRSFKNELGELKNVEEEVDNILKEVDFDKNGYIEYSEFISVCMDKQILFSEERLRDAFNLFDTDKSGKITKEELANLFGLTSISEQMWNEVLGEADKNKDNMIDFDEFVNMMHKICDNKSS

[6] = molecular target: Plasmodium falciparum protein kinase 6 (PK6, PF3D7_1337100) (UniProt Q8IDW1); assay: PfPK6 kinase inhibitors, biochemical, TCAMS library (AID 1159586); conditions: recombinant PfPK6, Kinase-Glo ATP depletion luminescence
Sequence of Plasmodium falciparum protein kinase 6 (PK6, PF3D7_1337100) (Q8IDW1 1-305): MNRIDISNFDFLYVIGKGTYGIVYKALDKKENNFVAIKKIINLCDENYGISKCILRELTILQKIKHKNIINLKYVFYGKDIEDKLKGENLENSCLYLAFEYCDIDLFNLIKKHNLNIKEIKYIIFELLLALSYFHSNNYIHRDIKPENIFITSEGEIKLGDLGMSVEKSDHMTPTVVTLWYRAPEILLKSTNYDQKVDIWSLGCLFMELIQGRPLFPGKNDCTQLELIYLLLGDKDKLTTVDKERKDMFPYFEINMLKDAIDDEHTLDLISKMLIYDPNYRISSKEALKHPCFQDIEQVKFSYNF

[7] = molecular target: Protein kinase 7 (PK7), Plasmodium falciparum 3D7 (PF3D7_0213400) (UniProt Q7YTF7); assay: inhibition of Plasmodium PK7 catalytic activity – biochemical, TCAMS antimalarial set, Kinase-Glo luminescence (AID 1159587); conditions: recombinant PfPK7, Kinase-Glo ATP depletion luminescence
Sequence of Protein kinase 7 (PK7), Plasmodium falciparum 3D7 (PF3D7_0213400) (Q7YTF7 1-343): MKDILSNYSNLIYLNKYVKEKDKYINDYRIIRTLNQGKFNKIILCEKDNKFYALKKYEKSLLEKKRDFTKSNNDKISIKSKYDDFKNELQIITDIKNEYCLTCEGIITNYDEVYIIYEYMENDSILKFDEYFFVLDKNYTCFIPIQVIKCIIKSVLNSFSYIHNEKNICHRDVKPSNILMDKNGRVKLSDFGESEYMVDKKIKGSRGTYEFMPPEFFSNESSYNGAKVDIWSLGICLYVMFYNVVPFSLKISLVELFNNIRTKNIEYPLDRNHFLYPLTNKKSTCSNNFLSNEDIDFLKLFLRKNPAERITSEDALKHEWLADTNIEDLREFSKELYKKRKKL

[8] = molecular target: Calcium-dependent protein kinase 4 (Plasmodium falciparum (isolate 3D7)) (UniProt Q8IBS5); assay: PfCDPK4 kinase inhibitors, biochemical, TCAMS library (AID 1159588; cut-off not given, nearly all actives have IC50 up to about 0.91 µM); conditions: recombinant PfCDPK4, Kinase-Glo ATP depletion luminescence
Sequence of Calcium-dependent protein kinase 4 (Plasmodium falciparum (isolate 3D7)) (Q8IBS5 whole entry, looked up): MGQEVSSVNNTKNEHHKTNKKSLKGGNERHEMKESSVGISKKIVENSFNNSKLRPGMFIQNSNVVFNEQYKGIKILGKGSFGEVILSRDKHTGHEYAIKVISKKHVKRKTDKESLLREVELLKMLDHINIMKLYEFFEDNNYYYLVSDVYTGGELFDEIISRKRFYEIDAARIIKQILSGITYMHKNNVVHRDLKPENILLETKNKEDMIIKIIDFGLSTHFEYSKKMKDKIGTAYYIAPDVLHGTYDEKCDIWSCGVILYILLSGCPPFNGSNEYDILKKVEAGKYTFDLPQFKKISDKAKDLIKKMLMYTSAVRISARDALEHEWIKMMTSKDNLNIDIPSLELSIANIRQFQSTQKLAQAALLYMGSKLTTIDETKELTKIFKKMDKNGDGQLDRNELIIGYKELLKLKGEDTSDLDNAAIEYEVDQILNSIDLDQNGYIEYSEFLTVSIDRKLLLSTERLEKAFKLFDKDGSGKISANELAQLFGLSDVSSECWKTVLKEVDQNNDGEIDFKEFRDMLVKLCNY

| SMILES | growth inhibition [1] | inhibition [2] | inhibition [3] | growth inhibition [4] | outcome [5] | outcome [6] | outcome [7] | outcome [8] |
| --- | --- | --- | --- | --- | --- | --- | --- | --- |
| CCC(C)(C)c1ccc(N2C(N)=NC(N)=NC2(C)C)cc1 | 4% | 40% | -1% | 91% (active) | inactive | inactive | inactive | inactive |
| COc1cc2nc(N3CCC(c4ccccc4)CC3)nc(NCc3ccc(=O)[nH]c3)c2cc1OC | 58% (active) | 12% | 0% | 100% (active) | inactive | inactive | inactive | inactive |
| CC(C)(C)c1ccc(CN2CCC(CNC(=O)c3cc(-c4ccccc4F)cs3)C2)cc1 (configuration not stated) | 98% (active) | 46% | 4% | 100% (active) | inactive | inactive | inactive | inactive |
| CC(C)(CC1CCCCC1)NC(=O)[C@H](CC1CCCCC1)Nc1ccc(C#N)c2ccccc12 | 52% (active) | 14% | -2% | 98% (active) | inactive | inactive | inactive | inactive |
